“And” between values parts separate entries of the source, which are not always exact repeats. Equal entries are not always repeated. Records with an inconclusive call do not appear. Entries that show only a call come without a potency. The source made the active and inactive calls. Calls follow the shape of the dose curve; as a rule, active = well fitted curve in the direction sought with a large enough effect; inconclusive = small, poorly fitted or top-dose-only effect, or another doubt; inactive = no such curve, though single readings can be large; an effect the other way counts as inactive or inconclusive.
Key:
[1] = biological target: Phenylethanolamine N-methyltransferase (Homo sapiens) (UniProt P11086); test: Confirmatory Screen for Target Class Profiling of Small Molecule Inhibitors of Methyltransferases (AID 1745852); conditions: MTase-Glo luminescence, SAH detection, recombinant enzyme; measured here: PNMT max response; stronger effect = lower value
[2] = biological target: Metallo-beta-lactamase type 2 (Klebsiella pneumoniae) (UniProt C7C422); test: qHTS to identify inhibitors of the New Delhi Metallo-beta-lactamase (NDM): assay validation screen against the NCATS LOPAC Collection (AID 1794843); conditions: NDM-1 enzyme, nitrocefin hydrolysis, absorbance 485 nm; series mostly up to 38.4 µM
Procedure, shortened: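 Absorbance at 485 nm from nitrocefin turnover (50 uM solution added), read at plateau, gives the read-out. Compounds in DMSO were incubated first with 2 nM final NDM-1 in pH 7.0 HEPES buffer containing 1 uM ZnSO4 and 0.01% Tween20.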

[3] = biological target: Glutathione peroxidase 1 (Homo sapiens) (UniProt P07203); test: Primary qHTS Assay for Inhibitors of Recombinant Selenoprotein Glutathione Peroxidase 1 (GPX1) (AID 1845191); conditions: recombinant GPX1, GR-coupled NADPH fluorescence, 15 min; series mostly up to 48.8 µM; also: nearly all actives have a fitted effect of over 65% in size; also: potency is read from the fitted curve at half-maximal effect
Procedure, shortened: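 GPX1 10 nM, GR 100 nM, GSH 1 mM, NADPH 0.5 mM, CHP 0.5 mM (final). 30-min cpd preincubation, RT. Ex340/Em450 read t=0, t=15 min.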

[4] = biological target: Phospholipid hydroperoxide glutathione peroxidase GPX4 (Homo sapiens) (UniProt P36969); test: Primary qHTS Assay for Inhibitors of Recombinant Selenoprotein Glutathione Peroxidase 4 (GPX4) (AID 1845192); conditions: recombinant GPX4, GR-coupled NADPH fluorescence, 15 min; series mostly up to 50 µM; also: nearly all actives have a fitted effect of over 65% in size; also: potency is read from the fitted curve at half-maximal effect
Procedure, shortened: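 qHTS, GR-coupled: GPX4 200 nM + cpd 30 min RT → GSH 1 mM, NADPH 0.5 mM, GR 100 nM → CHP 0.5 mM start; fluor 340/450 at t0 and t15 min; no-enzyme wells as control.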

[5] = biological target: Luciferin 4-monooxygenase (Photinus pyralis) (UniProt P08659); test: Primary firefly luciferase (FLuc) qHTS assay for identification of artifact compounds. (AID 1845220); conditions: purified firefly luciferase, luminescence, 5 min; series mostly up to 54.1 µM; also: nearly all actives have a fitted effect of over 60% in size
Procedure, shortened: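 Reaction readout was CCD-imaged luminescence, taken 5 min after adding 10 nM purified firefly enzyme to compound-treated wells holding 10 uM luciferin and ATP in pH 7.6 buffer.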

[6] = Primary fluorescence-based thiol-reactive (MSTI) qHTS assay for identification of artifact compounds. (AID 1845221); conditions: MSTI thiol-reactivity probe, 1 h; series mostly up to 53.8 µM;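 also: thiol-reactive compounds lower the probe fluorescence signal; nearly all actives have a fitted effect of over 65% in size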
Procedure, shortened: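 In PBS pH 7.4 with 2% DMSO, each compound met 4 uM MSTI for one hour at ambient temperature, shielded from light, before fluorescence detection.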

[7] = tested on: Nanoluciferase (engineered Oplophorus gracilirostris luciferase); test: Primary Nanoluciferase (NLuc) qHTS assay for identification of artifact compounds. (AID 1845222); conditions: NLuc-conditioned medium, Nano-Glo luminescence, 5 min; series mostly up to 54.1 µM;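 also: NLuc secreted into diluted conditioned medium of S16 cells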
Procedure, shortened: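 Concentration-response data were obtained by luminescence after 5 min with Nano-Glo substrate at 1:100. The enzyme was diluted S16 NLuc-expressing cell medium, preincubated with compound for 15 min at RT. Curves were fitted with a 4-parameter Hill model.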

[8] = Primary redox qHTS assay for identification of artifact compounds. (AID 1845223); conditions: Amplex Red/HRP redox cycling with DTT, fluorescence; series mostly up to 53.8 µM
Procedure, shortened: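 Redox-cycling detection via DTT (250 uM final) oxidation coupled to Amplex Red (25 uM)/HRP (250 mU/mL) in HBSS. 15 min preincubation plus 30 min after DTT, room temperature. Ex/Em 525/598 nm; 4-parameter Hill fit against DMSO and 10 uM DA3003.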

[9] = NCATS anti-infectives library activity on HEK293 viability as a counter-qHTS vs the C. elegans viability qHTS (AID 1745854); conditions: HEK293 viability counter-screen; series mostly up to 41.8 µM
Procedure, shortened: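 CellTiter-Glo luminescence, read on a CCD imager, scored viability of HEK293 cells after 24 hr compound exposure at 37C. Library tested in several concentrations, 1:5 steps, up to 41.7 uM; digitonin served as control.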

[10] = Viability counterscreen for antagonist of constitutive androstane receptor (CAR) against the NCATS DSHEA and TCM libraries (AID 1794837); conditions: CAR reporter cell line viability counterscreen, qHTS; series mostly up to 40 µM;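 also: compound exposure lasted 24 h before viability reading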
Procedure, shortened: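 Cell viability, CellTiter-Fluor, Ex/Em 405/540 nm, 1 h at 37C. HepG2-CYP2B6-hCAR, 2,500 cells/well; cpds + CITCO 48 uM final (antagonist mode), 24 h, 37C/5% CO2.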

[11] = Viability counterscreen for agonist of constitutive androstane receptor (CAR) against the NCATS DSHEA and TCM libraries (AID 1794838); conditions: HepG2 cell viability counterscreen, CAR agonist assay, co-treated with 0.75 µM CAR antagonist; series mostly up to 40 µM;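 also: HepG2 cells with CYP2B6 reporter and hCAR plus 0.75 µM PK11195 antagonist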
Procedure, shortened: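 Viability by CellTiter-Fluor fluorescence, 405/540 nm, after 1 h at 37C. HepG2-CYP2B6-hCAR cells were exposed 24 h to test substances in presence of 0.75 uM PK11195 (final).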

[12] = HepG2 viability counterscreen (readout 2: ATP content) against the NCATS DSHEA and TCM libraries (AID 1794840); conditions: ATP content luminescence; series mostly up to 27.3 µM
Procedure, shortened: (§1)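 1,000 HepG2 cells/well, 4 h attach; compounds ~24 h, 37C/5% CO2. Readout 1: GF-AFC 25 uM final, 30 min, fluorescence 380/510 nm. Readout 2: CellTiter-Glo, 30 min RT, luminescence.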

[13] = HepG2 viability counterscreen (readout 1: protease activity) against the NCATS DSHEA and TCM libraries (AID 1794841); conditions: qHTS concentration series; series mostly up to 27.3 µM;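 also: cells exposed to compounds for about 24 h before the protease read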
Procedure, shortened: as §1

[14] = biological target: Cytochrome P450 3A4 (Homo sapiens) (UniProt P08684); test: qHTS for inhibitors of CYP3A4 against the NCATS DSHEA and TCM libraries (AID 1919971); conditions: recombinant CYP3A4 enzyme activity, luminescence qHTS; series mostly up to 34.1 µM;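 also: inhibition lowers luminescence from luciferin made by CYP3A4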
Procedure, shortened: (§2)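 Substances were tested against enzyme with a pro-luciferin substrate; minus-enzyme wells served as background. After NADPH-initiated oxidation (30-45 min, RT), light was generated with P450-Glo reagent.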

[15] = biological target: Cytochrome P450 2D6 (Homo sapiens) (UniProt P10635); test: qHTS for inhibitors of CYP2D6 against the NCATS DSHEA and TCM libraries (AID 1919972); conditions: CYP2D6 enzymatic inhibition, luminescence qHTS; series mostly up to 34.1 µM
Procedure, shortened: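 qHTS, concentration–response format with most substances from 19.5 nM. CYP2D6 + pro-luciferin substrate, 15 min with compound, then 1x NADPH regen, 30–45 min RT dark. Glo detection 30 min, luminescence. Quinidine control.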

[16] = biological target: Cytochrome P450 2C19 (Homo sapiens) (UniProt P33261); test: qHTS for inhibitors of CYP2C19 against the NCATS DSHEA and TCM libraries (AID 1919974); conditions: CYP2C19 enzyme inhibition, luminescence qHTS;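 also: luminescence from luciferin released by CYP2C19 oxidation of a pro-luciferin substrate; potency is read from the fitted curve at half-maximal effect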
Procedure, shortened: as §2

[17] = KB-3-1 P-gp reporter qHTS against the NCATS DSHEA and TCM libraries (AID 1919975); conditions: KB-3-1 parental cells, CellTiter-Glo luminescence viability, 72 h; series mostly up to 26.1 µM
Procedure, shortened: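 CellTiter-Glo luminescence viability readout; KB-3-1 parental cells, 500/well, attached ~4 h, then compound for ~72 h, 37C, 5% CO2. Bortezomib intraplate control.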

[18] = qHTS Counterscreen for compound interference against the NCATS DSHEA and TCM libraries (AID 1919978); conditions: firefly luciferase detection reagent interference, luminescence;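 also: compounds preincubated with 1 µM D-luciferin or buffer before detection reagent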
Procedure, shortened: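 Luminescence counterscreen for detection-kit interference: compounds at 19.5 nM–39.8 uM final, 15 min RT with 1 uM D-luciferin or buffer only; detection reagent added, 30 min RT, then read.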

Chain of Phenylethanolamine N-methyltransferase (Homo sapiens) (P11086 whole entry, looked up): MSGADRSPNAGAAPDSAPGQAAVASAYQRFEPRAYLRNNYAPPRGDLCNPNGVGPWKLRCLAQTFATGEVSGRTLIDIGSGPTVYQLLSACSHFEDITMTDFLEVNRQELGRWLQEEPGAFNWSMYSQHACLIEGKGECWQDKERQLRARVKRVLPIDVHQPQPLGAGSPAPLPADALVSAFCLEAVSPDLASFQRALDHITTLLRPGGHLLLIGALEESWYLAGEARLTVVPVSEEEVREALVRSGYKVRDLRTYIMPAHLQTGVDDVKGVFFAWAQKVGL
Chain of Glutathione peroxidase 1 (Homo sapiens) (P07203 whole entry, looked up): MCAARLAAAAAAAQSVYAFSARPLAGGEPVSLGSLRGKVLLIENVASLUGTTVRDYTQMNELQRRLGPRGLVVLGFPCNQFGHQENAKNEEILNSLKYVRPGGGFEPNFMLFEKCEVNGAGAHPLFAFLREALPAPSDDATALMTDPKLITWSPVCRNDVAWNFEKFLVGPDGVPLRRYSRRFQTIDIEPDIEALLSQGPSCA
Chain of Metallo-beta-lactamase type 2 (Klebsiella pneumoniae) (C7C422 whole entry, looked up): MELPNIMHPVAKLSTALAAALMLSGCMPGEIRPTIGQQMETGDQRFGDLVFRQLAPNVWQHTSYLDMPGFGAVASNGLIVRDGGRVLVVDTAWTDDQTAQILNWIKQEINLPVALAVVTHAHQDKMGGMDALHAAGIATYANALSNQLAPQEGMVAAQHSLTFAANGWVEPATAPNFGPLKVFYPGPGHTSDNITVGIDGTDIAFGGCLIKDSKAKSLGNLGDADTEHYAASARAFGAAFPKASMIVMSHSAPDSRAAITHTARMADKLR
Chain of Phospholipid hydroperoxide glutathione peroxidase GPX4 (Homo sapiens) (P36969 whole entry, looked up): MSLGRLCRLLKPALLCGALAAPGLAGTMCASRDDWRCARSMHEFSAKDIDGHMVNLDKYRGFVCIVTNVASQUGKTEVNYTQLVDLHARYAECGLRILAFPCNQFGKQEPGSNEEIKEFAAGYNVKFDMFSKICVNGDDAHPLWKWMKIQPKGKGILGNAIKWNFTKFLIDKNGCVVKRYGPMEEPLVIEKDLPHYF
Chain of Cytochrome P450 2C19 (Homo sapiens) (P33261 whole entry, looked up): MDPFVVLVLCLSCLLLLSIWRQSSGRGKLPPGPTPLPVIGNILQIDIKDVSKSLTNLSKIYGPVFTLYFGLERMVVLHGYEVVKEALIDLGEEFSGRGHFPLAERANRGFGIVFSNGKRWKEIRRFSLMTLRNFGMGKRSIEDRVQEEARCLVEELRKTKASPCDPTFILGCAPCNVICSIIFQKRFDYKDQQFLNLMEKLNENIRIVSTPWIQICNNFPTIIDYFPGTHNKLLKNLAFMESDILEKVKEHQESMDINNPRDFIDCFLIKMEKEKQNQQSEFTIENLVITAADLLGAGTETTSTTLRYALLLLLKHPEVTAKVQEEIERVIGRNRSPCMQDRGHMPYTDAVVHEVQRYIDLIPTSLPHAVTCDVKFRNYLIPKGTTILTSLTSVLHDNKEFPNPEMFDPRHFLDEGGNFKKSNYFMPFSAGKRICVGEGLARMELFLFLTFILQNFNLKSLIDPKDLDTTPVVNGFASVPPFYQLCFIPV
Chain of Cytochrome P450 2D6 (Homo sapiens) (P10635 whole entry, looked up): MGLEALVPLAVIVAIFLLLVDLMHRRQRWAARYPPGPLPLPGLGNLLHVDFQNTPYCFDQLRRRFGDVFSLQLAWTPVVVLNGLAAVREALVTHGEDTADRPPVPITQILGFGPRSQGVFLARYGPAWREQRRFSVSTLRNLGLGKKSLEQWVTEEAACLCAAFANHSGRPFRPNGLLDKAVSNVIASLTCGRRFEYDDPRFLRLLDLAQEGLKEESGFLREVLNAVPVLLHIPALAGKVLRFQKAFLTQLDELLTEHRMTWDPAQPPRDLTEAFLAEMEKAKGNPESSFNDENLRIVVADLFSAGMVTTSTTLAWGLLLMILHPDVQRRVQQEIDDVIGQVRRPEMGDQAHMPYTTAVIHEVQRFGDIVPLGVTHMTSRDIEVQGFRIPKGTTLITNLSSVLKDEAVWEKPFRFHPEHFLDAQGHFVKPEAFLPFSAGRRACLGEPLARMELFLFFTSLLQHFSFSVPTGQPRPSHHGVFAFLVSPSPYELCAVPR
Chain of Cytochrome P450 3A4 (Homo sapiens) (P08684 whole entry, looked up): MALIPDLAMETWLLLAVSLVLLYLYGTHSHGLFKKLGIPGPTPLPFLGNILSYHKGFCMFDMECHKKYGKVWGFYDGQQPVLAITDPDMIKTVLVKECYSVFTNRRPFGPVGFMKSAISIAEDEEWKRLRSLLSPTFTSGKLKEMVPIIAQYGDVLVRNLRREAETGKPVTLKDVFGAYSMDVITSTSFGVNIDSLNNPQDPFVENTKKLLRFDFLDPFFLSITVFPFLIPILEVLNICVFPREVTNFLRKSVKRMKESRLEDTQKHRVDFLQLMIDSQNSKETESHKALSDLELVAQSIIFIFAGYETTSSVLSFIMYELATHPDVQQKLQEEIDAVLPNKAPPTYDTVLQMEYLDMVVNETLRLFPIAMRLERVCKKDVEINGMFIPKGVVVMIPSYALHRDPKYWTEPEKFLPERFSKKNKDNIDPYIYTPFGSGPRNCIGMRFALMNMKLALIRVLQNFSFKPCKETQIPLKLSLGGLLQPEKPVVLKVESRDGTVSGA

O=[N+]([O-])c1ccc(CNc2nc(NCc3cccc(C(F)(F)F)c3)nc3nc[nH]c23)cc1
activity [1]: -13.5% and 7.65%
Potency [2]: inactive
Potency [3]: inactive
Potency [4]: inactive
Potency [5]: inactive
outcome [6]: inactive
Potency [7]: inactive
outcome [8]: inactive

COc1cc(OC)c(/C=C2/C(=O)Nc3ccccc32)c(OC)c1
activity [1]: -34.5%
Potency [2]: inactive
Potency [3]: inactive

Fc1ccc(C(OCCCc2cnc[nH]2)c2ccc(F)cc2)cc1
activity [1]: -0.346%
Potency [2]: inactive
Potency [3]: inactive
Potency [4]: inactive

COc1ccc(NC(=O)/C=C/c2ccc(Cl)cc2)cc1
activity [1]: -10.5%
Potency [2]: inactive
Potency [3]: inactive

CC(C(=O)O)c1ccc(C(=O)c2cccs2)cc1 (centres undefined)
outcome [9]: inactive
Potency [3]: inactive
Potency [4]: inactive

COc1ccc(/C=C2\COc3ccc(C)cc3C2=O)cc1O
activity [1]: 4.48%
Potency [2]: inactive
Potency [3]: inactive
Potency [4]: inactive

Oc1ccccc1O
activity [1]: 8.37%
Potency [2]: inactive
Potency [3]: inactive
Potency [4]: inactive

Oc1cc2c(cc1O)CN(C(=S)NCCc1ccc(Cl)cc1)CCC2
activity [1]: 0.243%
Potency [2]: inactive
Potency [3]: inactive
Potency [4]: inactive

CCN(CC)CCCCNc1ncc2cc(-c3c(Cl)cccc3Cl)c(NC(=O)NC(C)(C)C)nc2n1
activity [1]: -6.92% and -0.98%
Potency [2]: inactive
Potency [3]: 20.2 µM (active)
Potency [4]: 7.18 µM (active)
Potency [5]: inactive
outcome [6]: inactive
Potency [7]: inactive
outcome [8]: inactive

COC(=O)C1=C(C)NC(C)=C(C(=O)OC)C1c1cccc(NC(=O)NCCCN2CCC(c3cccc(OC)c3)CC2)c1
activity [1]: 0.516% and -5.06%
Potency [2]: inactive
Potency [3]: inactive
Potency [4]: inactive
Potency [5]: inactive
outcome [6]: inactive
Potency [7]: inactive
outcome [8]: inactive

C[S+](CC[C@H](N)C(=O)O)C[C@H]1O[C@@H](n2cnc3c(N)ncnc32)[C@H](O)[C@@H]1O (some centres undefined)
outcome [10]: inactive
outcome [11]: inactive
outcome [12]: inactive
outcome [13]: inactive
outcome [14]: inactive
outcome [15]: inactive
Potency [16]: 3.98 µM (active)
outcome [17]: inactive
max response [18]: -4.63% (inactive)

CCOC(=O)N1CCN(/[N+]([O-])=N/Oc2ccc([N+](=O)[O-])cc2[N+](=O)[O-])CC1
activity [1]: -3.94%
Potency [2]: inactive
Potency [3]: inactive

N.N.N.N.N.N.N.N.N.N.N.N.N.N.O.O.[Ru+4].[Ru+5].[Ru+5]
activity [1]: -7.59%
Potency [3]: inactive
Potency [4]: inactive
